# Laboratory results reported in the supplement of paper PMC8728848.
# The full list was thinned out, with the strongest signals kept by preference.
# B1: BSR4 (Toxoplasma gondii), Q95NL6 (protein)
# chain: MVMMGSMQQRRGGLRSNARQLLAVCMSGVVFFSSGQAVADNLLEGLLHRTLQQQVEVTSRLTVAGSDAKCDFFTPATQDSPPVSGSLTLSKGRMTATFECSATQALSISTIPTNIEQNVCDPKKTTNGTVCQFGANGSAGTEVTLKDLLETDRIVNWKVNEQREESNKSQKWSLELHNEDLPLTDKAFVVGCQATSAARGTESGKTAACKLTVNVEARASSLAENNVVTCAYGKGSNPNPVEVEMSTEKNTLTINCGSDGSLQPTTYAEEYCVADSKDVNRCSTTRFVEIFPKFLKSWWVTETQKRTSATLTIPQTDLPEADQQFLVGCVPKKTAPEDPKKDKESGTETGAPTSCTVLVTVKAASSASHASPTVQILAAASSAAA
# B2: Epa2 (Candida glabrata) (protein)
# chain: MGSSHHHHHHSSGLVPRGSHMASSKDPTSFPMGCSPQVLKTQPGLAVKLYSYGHPVPGCAYNTYQYPDFPRSGYKKERKLADITGVNGRIDIDLKPNDPCRVLSGNLPSNYNYQNTLTYTNFTMILYGYFQPKVTGYHTFNLEADDLLFMNLGAGNAFDCCRAESTLDNFGNYQSYSIWGTDKATADLTVFLVSGIYYPIRLFYVNRDNNAVLDFSFSTEFNKEIIHDFTSYFFSASDEEQCPGNI
# How the values were obtained:
# Assay in all cases: glycan array binding signal (z-score within array); higher = stronger binding
# Conditions in all cases: glycan notation: IUPAC condensed, linker removed
# [1] = biological target: Fuc(a1-2)Gal(b1-3)[Fuc(a1-4)]GlcNAc
# Summary of the method: (§1)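 Glycan array binding is given as a within-array Z-score, which can be read as non-binding when negative. The arrays, 3228 of them, came from the Consortium for Functional Glycomics database and were retained only where the protein sequence was available. Z-scores were averaged across arrays of the same protein sequence at different concentrations or buffers and across linkers.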
# [2] = biological target: Fuc(a1-2)Gal(b1-4)[Fuc(a1-3)]GlcNAc(b1-2)Man(a1-3)[Fuc(a1-2)Gal(b1-4)[Fuc(a1-3)]GlcNAc(b1-2)Man(a1-6)]Man(b1-4)GlcNAc(b1-4)GlcNAc
# Summary of the method: as §1
# [3] = biological target: Fuc(a1-2)[GalNAc(a1-3)]Gal(b1-4)GlcNAc(b1-2)Man(a1-3)[Fuc(a1-2)[GalNAc(a1-3)]Gal(b1-4)GlcNAc(b1-2)Man(a1-6)]Man(b1-4)GlcNAc(b1-4)GlcNAc
# Summary of the method: as §1
# [4] = biological target: Fuc(a1-3)[Gal(b1-4)]GlcNAc
# Summary of the method: as §1
# [5] = biological target: Fuc(a1-3)[Gal(b1-4)]GlcNAc(b1-4)Gal(b1-4)[Fuc(a1-3)]GlcNAc
# Summary of the method: as §1
# [6] = biological target: Gal(b1-3)[Fuc(a1-4)]GlcNAc(b1-2)Man(a1-3)[Gal(b1-3)[Fuc(a1-4)]GlcNAc(b1-2)Man(a1-6)]Man(b1-4)GlcNAc(b1-4)GlcNAc
# Summary of the method: as §1
# [7] = biological target: Gal(b1-4)GlcNAc(b1-2)Man(a1-3)[GlcNAc(b1-2)Man(a1-6)]Man(b1-4)GlcNAc(b1-4)GlcNAc
# Summary of the method: as §1
# [8] = biological target: Gal(b1-4)GlcNAc(b1-3)GalNAc
# Summary of the method: as §1
# [9] = biological target: Gal(b1-4)GlcNAc(b1-3)[GlcNAc(b1-6)]Gal(b1-4)GlcNAc
# Summary of the method: as §1
# [10] = biological target: Gal3S(b1-3)[Fuc(a1-4)]GlcNAc
# Summary of the method: as §1
# [11] = biological target: Gal3S(b1-4)[Fuc(a1-3)]Glc6S
# Summary of the method: as §1
# GalNAc(a1-3)Gal = biological target: GalNAc(a1-3)Gal
# Summary of the method: as §1
# [12] = biological target: GalNAc(b1-3)Gal(a1-6)Gal(b1-4)Glc
# Summary of the method: as §1
# Glc(b1-6)Glc = biological target: Glc(b1-6)Glc
# Summary of the method: as §1
# [13] = biological target: GlcNAc(a1-4)Gal(b1-4)GlcNAc(b1-3)Gal(b1-4)GlcNAc(b1-3)Gal(b1-4)GlcNAc
# Summary of the method: as §1
# [14] = biological target: GlcNAc(a1-4)Gal(b1-4)GlcNAc(b1-3)Gal(b1-4)[Fuc(a1-3)]GlcNAc(b1-3)Gal(b1-4)[Fuc(a1-3)]GlcNAc
# Summary of the method: as §1
# [15] = biological target: GlcNAc(b1-2)Gal(b1-3)GalNAc
# Summary of the method: as §1
# [16] = biological target: GlcNAc(b1-2)Man(a1-3)[GlcNAc(b1-2)Man(a1-6)]Man(b1-4)GlcNAc(b1-4)[Fuc(a1-6)]GlcNAc
# Summary of the method: as §1
# GlcNAc(b1-3)Gal = biological target: GlcNAc(b1-3)Gal
# Summary of the method: as §1
# [17] = biological target: GlcNAc(b1-3)Gal(b1-3)GalNAc
# Summary of the method: as §1
# [18] = biological target: Neu5Ac(a2-3)Gal(b1-3)[Neu5Ac(a2-6)]GalNAc
# Summary of the method: as §1
# [19] = biological target: Neu5Ac(a2-3)Gal(b1-4)GlcNAc(b1-3)Gal(b1-4)[Fuc(a1-3)]GlcNAc
# Summary of the method: as §1
# [20] = biological target: Neu5Ac(a2-3)Gal(b1-4)[Fuc(a1-3)]GlcNAc(b1-3)GalNAc
# Summary of the method: as §1
# [21] = biological target: Neu5Ac(a2-3)Gal(b1-4)[Fuc(a1-3)]GlcNAc(b1-6)[Gal(b1-3)]GalNAc
# Summary of the method: as §1
# [22] = biological target: Neu5Ac(a2-3)Gal6S(b1-4)GlcNAc
# Summary of the method: as §1
# [23] = biological target: Neu5Ac(a2-6)Gal(b1-4)GlcNAc(b1-2)Man(a1-3)[GlcNAc(b1-2)Man(b1-4)GlcNAc(b1-2)Man(a1-6)]Man(b1-4)GlcNAc(b1-4)GlcNAc
# Summary of the method: as §1
# [24] = biological target: Neu5Ac(a2-6)GlcNAc(b1-4)GlcNAc(b1-4)GlcNAc
# Summary of the method: as §1
# [25] = biological target: Neu5Ac9Ac(a2-3)Gal(b1-4)GlcNAc
# Summary of the method: as §1
# [26] = biological target: Neu5Gc(a2-3)Gal(b1-4)GlcNAc
# Summary of the method: as §1
# [27] = biological target: Fuc(a1-2)Gal(b1-3)[Fuc(a1-4)]GlcNAc(b1-3)[Fuc(a1-3)[Gal(b1-4)]GlcNAc(b1-6)]Gal(b1-4)Glc
# Summary of the method: as §1
# [28] = biological target: Fuc(a1-2)Gal(b1-4)Fuc(a1-3)]GlcNAc(b1-2)Man(a1-3)[Fuc(a1-2)Gal(b1-4)[Fuc(a1-3)]GlcNAc(b1-2)Man(a1-6)]Man(b1-4)GlcNAc(b1-4)GlcNAc
# Summary of the method: as §1
# Fuc(a1-2)Gal(b1-4)GlcNAc = biological target: Fuc(a1-2)Gal(b1-4)GlcNAc
# Summary of the method: as §1
# [29] = biological target: Fuc(a1-2)Gal(b1-4)GlcNAc(b1-6)GalNAc
# Summary of the method: as §1
# [30] = biological target: Fuc(a1-2)Gal(b1-4)[Fuc(a1-3)]GlcNAc(b1-3)GalNAc
# Summary of the method: as §1
# [31] = biological target: Fuc(a1-2)Gal6S(b1-3)GlcNAc6S
# Summary of the method: as §1
# [32] = biological target: Fuc(a1-2)[Gal(a1-3)]Gal(b1-3)GlcNAc
# Summary of the method: as §1
# [33] = biological target: Fuc(a1-2)[Gal(a1-3)]Gal(b1-4)[Fuc(a1-3)]Glc
# Summary of the method: as §1
# [34] = biological target: Fuc(a1-2)[GalNAc(a1-3)]Gal(b1-3)GalNAc(b1-3)Gal(a1-4)Gal(b1-4)Glc
# Summary of the method: as §1
# [35] = biological target: Fuc(a1-2)[GalNAc(a1-3)]Gal(b1-4)GlcNAc(b1-2)Man(a1-3)[Fuc(a1-2)[GalNAc(a1-3)]Gal(b1-4)GlcNAc(b1-2)Man(a1-6)]Man(b1-4)GlcNAc(b1-4)[Fuc(a1-6)]GlcNAc
# Summary of the method: as §1
# [36] = biological target: Fuc(a1-2)[GalNAc(a1-3)]Gal(b1-4)GlcNAc(b1-3)Gal(b1-4)GlcNAc
# Summary of the method: as §1
# [37] = biological target: Fuc(a1-2)[GalNAc(a1-3)]Gal(b1-4)[Fuc(a1-3)]GlcNAc(b1-3)GalNAc
# Summary of the method: as §1
# [38] = biological target: Fuc(a1-3)[Gal(b1-4)]GlcNAc(b1-2)Man
# Summary of the method: as §1
# [39] = biological target: Fuc(a1-3)[Gal(b1-4)]GlcNAc(b1-3)GalNAc
# Summary of the method: as §1
# [40] = biological target: Fuc(a1-3)[Gal(b1-4)]GlcNAc(b1-6)GalNAc
# Summary of the method: as §1
# [41] = biological target: Gal(a1-3)Gal(b1-3)[Fuc(a1-4)]GlcNAc(b1-2)Man(a1-3)[Gal(a1-3)Gal(b1-3)[Fuc(a1-4)]GlcNAc(b1-2)Man(a1-6)]Man(b1-4)GlcNAc(b1-4)GlcNAc
# Summary of the method: as §1
# Gal(a1-4)GlcNAc = biological target: Gal(a1-4)GlcNAc
# Summary of the method: as §1
# [42] = biological target: Gal(b1-3)[Neu5Ac(a2-6)]GlcNAc(b1-4)Gal(b1-4)Glc
# Summary of the method: as §1
# Gal(b1-4)Glc6S = biological target: Gal(b1-4)Glc6S
# Summary of the method: as §1
# [43] = biological target: Gal(b1-4)GlcNAc(b1-3)Gal(b1-3)GalNAc
# Summary of the method: as §1
# [44] = biological target: Gal(b1-4)GlcNAc(b1-3)Gal(b1-3)GlcNAc
# Summary of the method: as §1
# [45] = biological target: Gal(b1-4)GlcNAc(b1-3)Gal(b1-4)GlcNAc
# Summary of the method: as §1
# [46] = biological target: Gal(b1-4)GlcNAc(b1-3)[Fuc(a1-3)GlcNAc(b1-6)]Gal(b1-4)Glc
# Summary of the method: as §1
# Gal3S(b1-3)GlcNAc = biological target: Gal3S(b1-3)GlcNAc
# Summary of the method: as §1
# Gal3S6S(b1-4)GlcNAc6S = biological target: Gal3S6S(b1-4)GlcNAc6S
# Summary of the method: as §1
# Gal4S(b1-4)GlcNAc = biological target: Gal4S(b1-4)GlcNAc
# Summary of the method: as §1
binder,measurement,setting,value
B1,glycan array binding signal (z-score),[1],0.187
same,glycan array binding signal (z-score),[2],1.41
same,glycan array binding signal (z-score),[3],-0.071
same,glycan array binding signal (z-score),[4],0.23
same,glycan array binding signal (z-score),[5],1.44
same,glycan array binding signal (z-score),[6],1.39
same,glycan array binding signal (z-score),[7],-0.349
same,glycan array binding signal (z-score),[8],0.454
same,glycan array binding signal (z-score),[9],0.261
same,glycan array binding signal (z-score),[10],5.04
same,glycan array binding signal (z-score),[11],0.993
same,glycan array binding signal (z-score),GalNAc(a1-3)Gal,-0.538
same,glycan array binding signal (z-score),[12],-0.617
same,glycan array binding signal (z-score),Glc(b1-6)Glc,-0.765
same,glycan array binding signal (z-score),[13],-0.25
same,glycan array binding signal (z-score),[14],1.8
same,glycan array binding signal (z-score),[15],0.324
same,glycan array binding signal (z-score),[16],7.79
same,glycan array binding signal (z-score),GlcNAc(b1-3)Gal,-0.636
same,glycan array binding signal (z-score),[17],1.23
same,glycan array binding signal (z-score),[18],0.026
same,glycan array binding signal (z-score),[19],0.289
same,glycan array binding signal (z-score),[20],3.61
same,glycan array binding signal (z-score),[21],1.73
same,glycan array binding signal (z-score),[22],-0.227
same,glycan array binding signal (z-score),[23],-0.667
same,glycan array binding signal (z-score),[24],-0.434
same,glycan array binding signal (z-score),[25],0.407
same,glycan array binding signal (z-score),[26],-0.102
B2,glycan array binding signal (z-score),[1],0.672
same,glycan array binding signal (z-score),[27],0.365
same,glycan array binding signal (z-score),[28],0.533
same,glycan array binding signal (z-score),Fuc(a1-2)Gal(b1-4)GlcNAc,-0.046
same,glycan array binding signal (z-score),[29],2.02
same,glycan array binding signal (z-score),[30],4.06
same,glycan array binding signal (z-score),[31],1.81
same,glycan array binding signal (z-score),[32],-0.553
same,glycan array binding signal (z-score),[33],-0.56
same,glycan array binding signal (z-score),[34],-0.252
same,glycan array binding signal (z-score),[35],-0.26
same,glycan array binding signal (z-score),[36],-0.172
same,glycan array binding signal (z-score),[37],4.26
same,glycan array binding signal (z-score),[38],-1.15
same,glycan array binding signal (z-score),[39],0.659
same,glycan array binding signal (z-score),[40],2.23
same,glycan array binding signal (z-score),[41],-0.479
same,glycan array binding signal (z-score),Gal(a1-4)GlcNAc,2.5
same,glycan array binding signal (z-score),[42],0.015
same,glycan array binding signal (z-score),Gal(b1-4)Glc6S,-0.198
same,glycan array binding signal (z-score),[43],0.503
same,glycan array binding signal (z-score),[44],-0.725
same,glycan array binding signal (z-score),[45],-0.158
same,glycan array binding signal (z-score),[8],-0.071
same,glycan array binding signal (z-score),[46],0.111
same,glycan array binding signal (z-score),[9],-1.09
same,glycan array binding signal (z-score),Gal3S(b1-3)GlcNAc,-0.16
same,glycan array binding signal (z-score),[10],0.641
same,glycan array binding signal (z-score),Gal3S6S(b1-4)GlcNAc6S,2.14
same,glycan array binding signal (z-score),Gal4S(b1-4)GlcNAc,-0.316
